# Laboratory results as given in PubChem BioAssay (NCATS).
# Several values for one entry are separate records, joined by “and”; a condition that tells them apart may be missing. Equal entries are not always repeated. Records with an inconclusive call do not appear. Activity calls are given as the source filed them. Unless noted, the call rests on the fitted dose curve; in most records, active means well fitted curve in the direction sought with a large enough effect; inconclusive means small, poorly fitted or top-dose-only effect, or another doubt; inactive means no such curve, though single readings can be large; an effect the other way counts as inactive or inconclusive.
# Experiments:
# [1] = Primary qHTS for inhibitors of nuclear receptor binding SET domain protein 2 (NSD2) in an isogenic RCH-ACV NSD2 p.E1099K mutant (9B) (AID 1645876); further: nearly all actives have a fitted effect of over 70% in size; further: potency means the concentration at half of the fitted maximal effect
# [2] = molecular target: Phospholipid hydroperoxide glutathione peroxidase GPX4 (Homo sapiens) (UniProt P36969); experiment: Primary qHTS Assay for Inhibitors of Recombinant Selenoprotein Glutathione Peroxidase 4 (GPX4) (AID 1845192); details: outcome: dose series up to 50 µM unless noted; further: nearly all actives have a fitted effect of over 65% in size
# Chain of Phospholipid hydroperoxide glutathione peroxidase GPX4 (Homo sapiens) (P36969 whole entry, looked up): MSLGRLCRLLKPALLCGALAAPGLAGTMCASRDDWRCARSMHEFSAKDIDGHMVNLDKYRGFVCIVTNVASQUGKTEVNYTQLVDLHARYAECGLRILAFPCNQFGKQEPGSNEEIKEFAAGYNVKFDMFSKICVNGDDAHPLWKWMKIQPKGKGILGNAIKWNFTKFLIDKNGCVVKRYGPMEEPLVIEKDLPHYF
# Procedure, shortened: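 GR-coupled assay: recombinant GPX4 preincubated 30 min with compound at room temperature; final 200 nM GPX4, 1 mM GSH, 0.5 mM cumene hydroperoxide, 0.5 mM NADPH, 100 nM GR, 0.01% BSA, pH 7.5 Tris. NADPH fluorescence (340/450 nm) read at 0 and 15 min.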
# [3] = qHTS drug screen for cell cycle checkpoint inhibitors in PARPi-resistant BRCA-mutant ovarian cancer cell lines. (AID 1963452; calls by dose curve); details: PEO1/OlaR viability, CellTiter-Glo luminescence, 96 h, stronger effect = lower value
# Procedure, shortened: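 PEO1, PEO4 and PEO1/OlaR ovarian cancer cells, 600 per well, exposed 96 h at 37C to a dilution series. Viability read by CellTiter-Glo luminescence, normalized to DMSO and empty wells; activity summarized as Z-AUC.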
# [4] = molecular target: Glutathione peroxidase 1 (Homo sapiens) (UniProt P07203); experiment: Primary qHTS Assay for Inhibitors of Recombinant Selenoprotein Glutathione Peroxidase 1 (GPX1) (AID 1845191); further: nearly all actives have a fitted effect of over 65% in size
# Chain of Glutathione peroxidase 1 (Homo sapiens) (P07203 whole entry, looked up): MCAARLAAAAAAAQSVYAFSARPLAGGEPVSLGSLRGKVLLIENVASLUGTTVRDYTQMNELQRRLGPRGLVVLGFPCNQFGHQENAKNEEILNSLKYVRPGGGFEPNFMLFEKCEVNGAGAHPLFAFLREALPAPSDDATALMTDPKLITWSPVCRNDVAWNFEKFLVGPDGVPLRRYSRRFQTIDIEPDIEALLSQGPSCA
# Procedure, shortened: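 GR-coupled assay: compounds preincubated 30 min at room temperature with GPX1, then reaction started with CHP; final 10 nM GPX1, 1 mM GSH, 0.5 mM CHP, 0.5 mM NADPH, 100 nM GR, 0.01% BSA, pH 7.5 Tris buffer. NADPH fluorescence (340/450 nm) read at 0 and 15 min.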
# [5] = AP1 Signaling Pathway (AID 357; active means well fitted curve in either direction with a large enough effect, not every such curve was filed as active;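 further: ME-180 reporter cells stimulated with EGF at its EC50 level; on the % scale 0 is the no-effect control and ±100 the full control effect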); details: ME-180 (cervical carcinoma) AP-1-bla reporter, EGF-induced, beta-lactamase ratio, 5 h; at 7.69 µM (top of the series) unless noted
# Procedure, shortened: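 Titration-series screen for positive or negative modulators of EC50 EGF-induced signaling in ME-180 cells carrying an AP-1-driven beta-lactamase reporter. After 5 hours at 37 degrees Celsius, CCF4 460nm/530nm emission ratio gave %Activity; AC50 values derived.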
# [6] = molecular target: Cytochrome P450 1A2 (Homo sapiens) (UniProt P05177); experiment: p450-cyp1a2 (AID 410; calls by dose curve; further: potency means the concentration at half of the fitted maximal effect)
# Chain of Cytochrome P450 1A2 (Homo sapiens) (P05177 whole entry, looked up): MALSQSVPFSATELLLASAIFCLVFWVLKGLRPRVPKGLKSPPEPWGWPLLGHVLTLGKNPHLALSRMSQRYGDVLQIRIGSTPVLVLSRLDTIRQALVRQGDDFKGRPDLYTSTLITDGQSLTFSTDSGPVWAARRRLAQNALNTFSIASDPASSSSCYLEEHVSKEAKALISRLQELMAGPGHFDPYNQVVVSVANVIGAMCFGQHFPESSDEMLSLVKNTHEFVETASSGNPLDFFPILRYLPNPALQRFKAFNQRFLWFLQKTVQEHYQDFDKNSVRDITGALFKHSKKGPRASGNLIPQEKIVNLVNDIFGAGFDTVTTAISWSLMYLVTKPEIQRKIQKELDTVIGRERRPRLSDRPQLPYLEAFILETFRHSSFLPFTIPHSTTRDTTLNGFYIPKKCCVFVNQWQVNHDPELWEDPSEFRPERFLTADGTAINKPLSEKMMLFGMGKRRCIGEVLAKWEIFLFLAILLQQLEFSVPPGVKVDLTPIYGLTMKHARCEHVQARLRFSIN
# Procedure, shortened: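 Human CYP1A2 (20nM) demethylated Luciferin-ME at its Km (100uM) in 100mM KPO4. After 10 min compound preincubation, NADPH regeneration ran the reaction 60 min at room temperature. Luciferin was read by luminescence, normalized to 57 uM furafylline.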
# [7] = NFAT Signaling Pathway (AID 444; active means well fitted curve in either direction with a large enough effect, not every such curve was filed as active;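 further: carbachol stimulus at about its EC50 of 1 µM final; on the % scale 0 is the no-effect control and ±100 the full control effect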); details: Jurkat NFAT-bla M1, carbachol, beta-lactamase ratio, 5 h; at 7.69 µM (top of the series) unless noted
# Procedure, shortened: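 Jurkat cells with NFAT-driven β-lactamase reporter and co-expressed M1 receptor, stimulated with carbachol (final 1 uM, ~EC50), compound titration, 5 h at 37 °C. CCF4 loaded 1 h at RT; 460/530 nm ratio gave %activity and AC50.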
# [8] = molecular target: Glucocorticoid receptor (Homo sapiens) (UniProt P04150); experiment: GR-EFC Redistribution (AID 451; calls by dose curve; further: potency means the concentration at half of the fitted maximal effect); details: CHO-K1 GR-EFC translocation, beta-gal luminescence, 2 h
# Chain of Glucocorticoid receptor (Homo sapiens) (P04150 whole entry, looked up, the tested form may be a part): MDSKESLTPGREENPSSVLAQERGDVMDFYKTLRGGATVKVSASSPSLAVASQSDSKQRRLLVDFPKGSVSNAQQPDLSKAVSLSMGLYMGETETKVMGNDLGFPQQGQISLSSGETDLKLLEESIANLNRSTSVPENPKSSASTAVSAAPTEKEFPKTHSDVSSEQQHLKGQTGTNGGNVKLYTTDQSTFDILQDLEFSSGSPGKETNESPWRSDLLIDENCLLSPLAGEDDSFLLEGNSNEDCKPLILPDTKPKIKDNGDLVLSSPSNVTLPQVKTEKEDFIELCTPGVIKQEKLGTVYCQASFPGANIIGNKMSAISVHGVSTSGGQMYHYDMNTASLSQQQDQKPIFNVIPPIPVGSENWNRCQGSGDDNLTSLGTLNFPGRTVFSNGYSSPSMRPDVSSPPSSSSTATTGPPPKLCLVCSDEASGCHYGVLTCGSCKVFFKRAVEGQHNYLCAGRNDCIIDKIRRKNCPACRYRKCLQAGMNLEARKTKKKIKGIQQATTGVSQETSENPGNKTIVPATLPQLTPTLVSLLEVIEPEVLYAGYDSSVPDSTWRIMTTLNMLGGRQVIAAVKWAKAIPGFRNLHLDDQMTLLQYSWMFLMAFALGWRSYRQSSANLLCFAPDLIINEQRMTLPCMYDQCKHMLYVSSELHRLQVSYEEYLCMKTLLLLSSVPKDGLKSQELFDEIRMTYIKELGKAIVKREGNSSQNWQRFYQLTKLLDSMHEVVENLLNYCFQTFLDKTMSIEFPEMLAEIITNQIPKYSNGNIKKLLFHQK
# Procedure, shortened: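 CHO-K1 cells expressing nuclear EA and GR-ED fragments of b-gal; compounds titrated up to 46 uM final, 2 h at 37 C. GR nuclear translocation read as complemented b-gal luminescence after 1 h RT detection.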
# [9] = molecular target: Mitogen-activated protein kinase 10 (Mus musculus) (UniProt Q61831); experiment: JNK3 AlphaScreen Assay (AID 530; active means well fitted curve in either direction with a large enough effect, not every such curve was filed as active;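 further: kinase came from lysate of stimulated human HepG2 cells; signal reports phosphorylation of biotinylated GST-cJun 1-79 at Ser73 with 10 µM ATP; on the % scale 0 is the no-effect control and ±100 the full control effect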)
# Procedure, shortened: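 qHTS format: compounds tested as titrations against IL-1beta/TNF-alpha-activated HepG2 lysate JNK3 with biotin-GST-cJun substrate and 10 uM ATP at room temperature. Loss of anti-phospho-cJun AlphaScreen signal indicates inhibition.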
# [10] = molecular target: 3',5'-cyclic-AMP phosphodiesterase 4B (Homo sapiens) (UniProt Q07343); experiment: qHTS Assay for Inhibitors of PDE-IV (AID 607; active means well fitted activation curve with a large enough effect in the main read-out, with a control signal flat, not every such curve was filed as active; further: % of control where 0% means no effect)
# Chain of 3',5'-cyclic-AMP phosphodiesterase 4B (Homo sapiens) (Q07343 whole entry, looked up): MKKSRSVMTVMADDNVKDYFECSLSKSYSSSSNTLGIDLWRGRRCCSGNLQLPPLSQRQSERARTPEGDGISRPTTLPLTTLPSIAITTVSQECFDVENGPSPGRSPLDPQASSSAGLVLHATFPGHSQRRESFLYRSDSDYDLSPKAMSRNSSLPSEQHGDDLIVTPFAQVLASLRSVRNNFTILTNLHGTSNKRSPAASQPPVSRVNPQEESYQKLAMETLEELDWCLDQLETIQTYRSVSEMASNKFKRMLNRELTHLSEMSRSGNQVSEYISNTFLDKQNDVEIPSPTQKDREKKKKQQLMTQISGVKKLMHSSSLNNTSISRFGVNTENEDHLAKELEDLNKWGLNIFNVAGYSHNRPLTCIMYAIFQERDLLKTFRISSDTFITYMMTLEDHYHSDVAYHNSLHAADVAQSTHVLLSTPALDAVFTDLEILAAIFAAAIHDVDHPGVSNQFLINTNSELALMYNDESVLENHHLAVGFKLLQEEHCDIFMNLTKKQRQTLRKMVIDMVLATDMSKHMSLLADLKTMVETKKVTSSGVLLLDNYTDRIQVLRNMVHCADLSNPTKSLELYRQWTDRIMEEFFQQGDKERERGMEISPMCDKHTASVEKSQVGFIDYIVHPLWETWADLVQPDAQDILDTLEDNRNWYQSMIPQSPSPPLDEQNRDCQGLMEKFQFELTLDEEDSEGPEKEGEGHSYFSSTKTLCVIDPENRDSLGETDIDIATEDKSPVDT
# Procedure, shortened: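 Live HEK293 cells with a modified cyclic nucleotide-gated (CNG) channel report intracellular cAMP via membrane-potential dye fluorescence (ex 535/em 590 nm). Endogenous PDE-IV was targeted. Compounds were tested at up to 22.9 uM final; RO 20-1724 100 uM served as control.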
# [11] = molecular target: Cytochrome P450 3A4 (Homo sapiens) (UniProt P08684); experiment: qHTS Assay for Activators of Cytochrome P450 3A4 (AID 885); further: nearly all actives have a fitted effect of over 65% in size
# Chain of Cytochrome P450 3A4 (Homo sapiens) (P08684 whole entry, looked up): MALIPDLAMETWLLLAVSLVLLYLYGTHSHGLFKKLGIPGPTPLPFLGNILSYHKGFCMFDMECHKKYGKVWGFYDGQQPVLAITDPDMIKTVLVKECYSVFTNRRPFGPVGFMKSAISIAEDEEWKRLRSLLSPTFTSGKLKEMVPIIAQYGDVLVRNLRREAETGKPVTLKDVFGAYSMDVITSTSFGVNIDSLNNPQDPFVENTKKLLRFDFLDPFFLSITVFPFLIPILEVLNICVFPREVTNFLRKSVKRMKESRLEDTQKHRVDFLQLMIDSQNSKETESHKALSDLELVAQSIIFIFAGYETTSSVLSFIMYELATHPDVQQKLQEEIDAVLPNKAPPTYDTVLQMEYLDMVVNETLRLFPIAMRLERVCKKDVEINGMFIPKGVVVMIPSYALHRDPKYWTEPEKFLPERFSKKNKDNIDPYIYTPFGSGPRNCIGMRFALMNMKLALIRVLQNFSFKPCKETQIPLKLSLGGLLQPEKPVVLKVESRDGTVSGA
# Procedure, shortened: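 Quantitative HTS format: compounds preincubated with 20nM human CYP3A4 and Luciferin-PPXE substrate at KM, reaction started by NADPH regeneration, stopped after 60 min, luciferase luminescence read 20 min later.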
# [12] = qHTS Assay for Lipid Storage Modulators (AID 1519; calls by dose curve); details: Drosophila S3 cells, BODIPY lipid droplet/cell ratio, laser cytometry, cells loaded with oleic acid
# Procedure, shortened: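 Cells seeded at 5,000 per well were treated with compounds over a concentration series and loaded with oleic acid (400 uM, as added). Lipid droplet fluorescence (488 nm excitation, 500-530 nm channel) was read by laser-scanning cytometry and normalized to 20 uM Triacsin C.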
# [13] = molecular target: Ubiquitin carboxyl-terminal hydrolase 1 (Homo sapiens) (UniProt O94782); experiment: Inhibitors of USP1/UAF1: Pilot qHTS (AID 504865);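 further: rhodamine fluorescence freed from ubiquitin-rhodamine substrate followed over time; top concentration of the series differs between compounds; on the % scale 0 is the no-effect control and ±100 the full control effect; nearly all actives have a fitted effect of over 35% in size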
# Chain of Ubiquitin carboxyl-terminal hydrolase 1 (Homo sapiens) (O94782 whole entry, looked up): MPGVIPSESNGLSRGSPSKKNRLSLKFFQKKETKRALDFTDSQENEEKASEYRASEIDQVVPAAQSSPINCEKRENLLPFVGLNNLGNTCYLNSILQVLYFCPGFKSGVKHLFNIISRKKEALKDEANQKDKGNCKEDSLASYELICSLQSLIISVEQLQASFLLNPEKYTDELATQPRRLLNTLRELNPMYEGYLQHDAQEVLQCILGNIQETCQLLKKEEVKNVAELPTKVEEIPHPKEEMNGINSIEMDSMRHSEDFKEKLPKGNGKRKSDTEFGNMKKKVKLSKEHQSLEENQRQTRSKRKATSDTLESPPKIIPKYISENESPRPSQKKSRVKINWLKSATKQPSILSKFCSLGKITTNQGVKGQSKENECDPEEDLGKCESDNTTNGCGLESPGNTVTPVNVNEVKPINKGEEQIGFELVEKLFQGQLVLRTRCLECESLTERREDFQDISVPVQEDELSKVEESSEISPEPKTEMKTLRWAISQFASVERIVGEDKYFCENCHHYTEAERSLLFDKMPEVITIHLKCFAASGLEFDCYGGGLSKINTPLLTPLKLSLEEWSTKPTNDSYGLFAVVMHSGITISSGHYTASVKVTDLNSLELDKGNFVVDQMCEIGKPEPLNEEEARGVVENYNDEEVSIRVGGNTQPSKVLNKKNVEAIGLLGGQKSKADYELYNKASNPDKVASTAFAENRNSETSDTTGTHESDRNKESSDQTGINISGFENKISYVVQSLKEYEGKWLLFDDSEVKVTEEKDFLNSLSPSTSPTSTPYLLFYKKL
# Procedure, shortened: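 In 50mM HEPES pH 7.8 containing 0.5mM EDTA, 1mM TCEP, 0.1 mg/ml BSA and 0.01% Tween-20, 1nM USP1/UAF1 is exposed to compound for 15 min, then Ub-Rho (150nM final) is added and fluorescence is read over time.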
# [14] = Primary qHTS for small molecule stabilizers of the endoplasmic reticulum resident proteome: Secreted ER Calcium Modulated Protein (SERCaMP) assay (AID 1508630); further: on the % scale 0 is the no-effect control and ±100 the full control effect
# Procedure, shortened: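 GLuc-SERCaMP-expressing SH-SY5Y cells, pretreated 16 h with compound, are challenged with thapsigargin to empty ER calcium stores; after 4 h, coelenterazine is added directly to the medium and luminescence is imaged.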
# [15] = Primary qHTS for inhibitors of nuclear receptor binding SET domain protein 2 (NSD2) in an RCH-ACV wild type WT cells (2C) (AID 1645877); further: nearly all actives have a fitted effect of over 70% in size; further: potency means the concentration at half of the fitted maximal effect
# [16] = NCATS anti-infectives library activity on HEK293 viability as a counter-qHTS vs the C. elegans viability qHTS (AID 1745854); further: on the % scale 0 is the no-effect control and ±100 the full control effect
# Procedure, shortened: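 HEK293 cells, 1500 per well, exposed 24 hr at 37C in 5% CO2 to compounds in a 1:5 titration, up to 41.7 uM final. Viability read as CellTiter-Glo luminescence after 10 min at room temperature.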
# [17] = measured here: PEO1 parental Z-AUC
smiles,measurement,setting,value
COc1cccc(-c2c(C)n(Cc3c(F)cccc3C(F)(F)F)c(=O)n(C[C@H](NCCCC(=O)O)c3ccccc3)c2=O)c1F,Potency,[1],inactive
same,Potency,[2],inactive
same,Z-AUC,[3],1.28 (inactive) and 1.27 (inactive)
same,Z-AUC,[3]; [17],0.714 and 0.439
same,Z-AUC,[3]; measured here: PEO4 Z-AUC,0.863 and 0.647
CCS(=O)(=O)N1CCC(C(C)n2c(C)c(C(=O)NCc3c(OC)cc(C)[nH]c3=O)c3ccccc32)CC1 (stereo unspecified),Potency,[1],inactive
same,Potency,[4],inactive
same,Potency,[2],inactive
same,Z-AUC,[3],1.37 (inactive)
same,Z-AUC,[3]; [17],0.975
same,Z-AUC,[3]; measured here: PEO4 Z-AUC,0.959
NS(=O)(=O)c1ccc(NC(=S)N2CCN(C/C=C/c3ccccc3)CC2)cc1,Potency,[4],inactive
same,Potency,[2],inactive
same,Z-AUC,[3],0.177 (inactive)
same,Z-AUC,[3]; [17],-0.364
same,Z-AUC,[3]; measured here: PEO4 Z-AUC,-0.0827
CN(C)c1ccc(-c2nc(NCCN3CCOCC3)c3ccccc3n2)cc1,"activity change, negative = inhibition",[5],1.67% (inactive)
same,Potency,[6],7.94 µM (active)
same,"activity change, negative = inhibition",[7],-21.3% (inactive)
same,Potency,[8],> 46 µM (inactive)
same,outcome,[9],inactive
same,Potency,[10],inactive
same,Potency,[11],inactive
same,"activity change, negative = inhibition",[12]; at 57.5 µM (top of the series),3.01% (inactive)
same,max response,[12]; measured here: cell count channel max response,9.82%
same,max response,[12]; measured here: lipid channel max response,10.9%
same,Potency,[13],inactive
same,Potency,[14],inactive
N=C1CCCN1Cc1[nH]c(=O)[nH]c(=O)c1Cl,Potency,[1],inactive
same,Potency,[15],inactive
same,Potency,[4],inactive
same,Potency,[2],inactive
same,Z-AUC,[3],-0.424 (inactive)
same,Z-AUC,[3]; [17],0.0295
same,Z-AUC,[3]; measured here: PEO4 Z-AUC,-0.23
COc1ccc(C(=O)N2CCN(c3ccc4c(c3)CCC(=O)N4)CC2)cc1OC,Potency,[1],inactive
same,Potency,[16],inactive
same,Potency,[4],inactive
same,Potency,[2],inactive
same,Z-AUC,[3],-0.238 (inactive)
same,Z-AUC,[3]; [17],0.0272
same,Z-AUC,[3]; measured here: PEO4 Z-AUC,0.0147
C=CCN1C[C@H](C(=O)N(CCCN(C)C)C(=O)NCC)CC2c3cccc4[nH]cc(c34)C[C@H]21 (stereo partly specified),Potency,[1],inactive
same,Potency,[15],inactive
same,Potency,[4],inactive
same,Potency,[2],inactive
same,Z-AUC,[3],-0.809 (inactive)
same,Z-AUC,[3]; [17],-0.35
same,Z-AUC,[3]; measured here: PEO4 Z-AUC,-0.259
Cn1cc(-c2nc(N[C@@H]3CCCC[C@@H]3N)c(F)c3c2C(=O)NC3)cn1,Potency,[1],0.662 µM (active)
same,Potency,[15],0.59 µM (active)
same,outcome,[4],inactive [at 4.49 µM]
same,outcome,[2],inactive [at 4.52 µM]
same,Z-AUC,[3],0.172 (inactive)
same,Z-AUC,[3]; [17],0.884
same,Z-AUC,[3]; measured here: PEO4 Z-AUC,0.422
CN[C@@H](C)C(=O)N[C@H](C(=O)N1CCC[C@H]1C(=O)Nc1sc(-c2ncco2)nc1-c1ccccc1)C1CCCCC1,Potency,[1],inactive
same,Potency,[15],inactive
same,Potency,[4],inactive
same,Z-AUC,[3],1.87 (inactive)
same,Z-AUC,[3]; [17],0.246
same,Z-AUC,[3]; measured here: PEO4 Z-AUC,0.302
Cc1cnc(NC(=O)c2cc(Oc3cnc(C(=O)N(C)C)nc3)c3cc(C)oc3c2)cn1,Potency,[1],inactive
same,Potency,[15],inactive
same,Potency,[4],inactive
same,Potency,[2],inactive
same,Z-AUC,[3],-1.14 (inactive)
same,Z-AUC,[3]; [17],-0.452
same,Z-AUC,[3]; measured here: PEO4 Z-AUC,0.0814
C[C@H](NC(=O)[C@H]1NCC[C@@H]1O)c1ccc(-c2noc(CCC3CCCC3)n2)cc1,Potency,[1],inactive
same,Potency,[15],inactive
same,Potency,[4],inactive
same,Potency,[2],inactive
same,Z-AUC,[3],0.833 (inactive)
same,Z-AUC,[3]; [17],0.65
same,Z-AUC,[3]; measured here: PEO4 Z-AUC,0.666
